Test results published in PubChem BioAssay (NCATS).
Several values for one entry are separate records, joined by “and”; a condition that tells them apart may be missing. Equal values may be shown once. Inconclusive results are not listed. Activity calls are given as the source filed them. Unless noted, calls come from the whole dose curve; as a rule, active = well fitted curve in the direction sought with a large enough effect; inconclusive = small, poorly fitted or top-dose-only effect, or another doubt; inactive = no such curve, though single readings can be large; an effect the other way counts as inactive or inconclusive.

Tests used:
[1] = target: Cellular tumor antigen p53 (Homo sapiens) (UniProt P04637); experiment: Primary qHTS for small molecule compounds that upregulate eGFP-tagged delta133p53alpha (in N-terminal) cells. (AID 2060322); conditions: NCI-H358 eGFP-delta133p53alpha fluorescence, 24 h; activation: stronger effect = higher value; note: nearly all actives have a fitted effect of over 75% in size; note: potency is the fitted concentration of half-maximal effect;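 for activation: cells pre-induced with doxycycline then dosed without doxycycline; series mostly up to about 56 µM; 0% = DMSO vehicle and 100% = reference activator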
Method in brief: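 NCI-H358 cells pre-induced 24 h with 10 ng/ml doxycycline for eGFP-delta133p53alpha, plated dox-free and exposed 24 h at 37C to titrated compounds. Fixed, Hoechst-stained; gated GFP peak intensity by laser scanning cytometry, normalized to DMSO (0%) and 57.5 uM 5-azacytidine (100%).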

[2] = target: Cellular tumor antigen p53 (Homo sapiens) (UniProt P04637); experiment: Primary qHTS for small molecule compounds that upregulate eGFP-tagged delta133p53alpha (in C-terminal) cells. (AID 2060324); note: potency is the fitted concentration of half-maximal effect
Method in brief: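 Readout: filtered GFP peak intensity of gated cells (laser scanning cytometer), normalized plate-wise to intraplate controls, DMSO wells = 0% activity. Cells: NCI-H358 D133p53a-eGFP, dox 100 ng/ml 24 h beforehand, then compound 24 h, 37 °C.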

[3] = target: Aldehyde dehydrogenase, mitochondrial (Homo sapiens) (UniProt P05091); experiment: qHTS for Inhibitors of the Aldehyde Dehydrogenase Family (ALDH2) Validation screens (AID 2061302; active = well fitted inhibition curve with a large enough effect; title and protocol of this record describe different tests; note: potency is the fitted concentration of half-maximal effect)
[4] = target: Retinaldehyde dehydrogenase 3 (Homo sapiens) (UniProt P47895); experiment: qHTS for Inhibitors of the Aldehyde Dehydrogenase Family (ALDH1A3) Validation screen (AID 2061312); note: % is set by controls: 0 for no effect and ±100 for the full control effect; nearly all actives have a fitted effect of over 45% in size

Sequence of Cellular tumor antigen p53 (Homo sapiens) (P04637 whole entry, looked up): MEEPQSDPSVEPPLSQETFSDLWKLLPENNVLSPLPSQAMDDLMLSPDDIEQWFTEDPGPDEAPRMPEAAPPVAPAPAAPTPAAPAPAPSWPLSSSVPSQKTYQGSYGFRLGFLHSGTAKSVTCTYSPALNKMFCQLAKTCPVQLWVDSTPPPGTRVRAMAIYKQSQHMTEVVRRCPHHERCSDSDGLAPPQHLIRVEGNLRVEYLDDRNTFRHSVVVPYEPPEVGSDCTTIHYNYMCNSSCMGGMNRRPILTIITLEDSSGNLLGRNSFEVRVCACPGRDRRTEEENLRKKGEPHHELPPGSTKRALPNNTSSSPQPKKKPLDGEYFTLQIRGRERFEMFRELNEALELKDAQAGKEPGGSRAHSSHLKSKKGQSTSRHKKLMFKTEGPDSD

COc1ccccc1N1CCN(CCCNc2c(C)c(=O)n(C)c(=O)n2C)CC1
inactive: activation [1] -0.789% | Potency [2] | Potency [3] | Potency [4]

O=C(O)C1CCCNC1 (stereo not drawn)
inactive: activation [1] -25.6% | Potency [2] | Potency [3] | Potency [4]

CCN(CC)CC(=O)Nc1c(C)cccc1C
inactive: activation [1] -3.35% and -7.58% | Potency [2] | Potency [3] | Potency [4]

CC(N)(C(=O)O)c1ccc(C(=O)O)cc1 (stereo not drawn)
inactive: activation [1] 7.46% | Potency [2] | Potency [3] | Potency [4]

Cc1ccc(S(=O)(=O)/C=C/C#N)cc1
active: Potency [1] 30.1 µM | Potency [2] 30.1 µM | Potency [3] 0.398 µM
inactive: Potency [4]

COc1cc(CC(=O)O)ccc1O
inactive: activation [1] -3.12% | Potency [2] | Potency [3] | Potency [4]

CN1CC(=O)N/C1=N/C(=O)Nc1cccc(Cl)c1
inactive: activation [1] 5.86% | Potency [2] | Potency [3] | Potency [4]

CCNC(=O)N1CCN(CCCC(c2ccc(F)cc2)c2ccc(F)cc2)CC1
inactive: activation [1] -22% and -43.5% | Potency [2] | Potency [3] | Potency [4]

CSC(N)=NCCC[C@H](N)C(=O)O
inactive: activation [1] 3.33% | Potency [2] | Potency [3] | Potency [4]

COc1cc(C(O)CO)ccc1OS(=O)(=O)O (stereo not drawn)
inactive: activation [1] 5.13% | Potency [2] | Potency [3] | Potency [4]

N[C@H](CO)C(=O)O
inactive: activation [1] 9.85% | Potency [2] | Potency [3] | Potency [4]

NCC1OC(O[C@H]2[C@H](O)[C@@H](OC3C(O)C(N)CC(N)C3OC3OC(CO)C(O)C(O)C3N)O[C@@H]2CO)C(N)C(O)C1O (stereo partly drawn)
inactive: activation [1] 6.76% | Potency [2] | Potency [3] | Potency [4]
